# Compounds with a hit are over-represented: about 2.4% of the library has one in this group of screens.
# D2 antagonist – HTS Assay for Allosteric Antagonists of the Human D2 Dopamine Receptor: Primary Screen for Antagonists. inhibition, % at 10 µM. D(2) dopamine receptor (Homo sapiens), P14416. HEK293 TREx D2 cells, calcium flux, dopamine EC80. hit rate 2% among 340,000; in the data active = inhibition above about 30%; inactive = below that, where a call was filed; also: 0% is about no effect
# Target sequence (P14416 whole entry, looked up): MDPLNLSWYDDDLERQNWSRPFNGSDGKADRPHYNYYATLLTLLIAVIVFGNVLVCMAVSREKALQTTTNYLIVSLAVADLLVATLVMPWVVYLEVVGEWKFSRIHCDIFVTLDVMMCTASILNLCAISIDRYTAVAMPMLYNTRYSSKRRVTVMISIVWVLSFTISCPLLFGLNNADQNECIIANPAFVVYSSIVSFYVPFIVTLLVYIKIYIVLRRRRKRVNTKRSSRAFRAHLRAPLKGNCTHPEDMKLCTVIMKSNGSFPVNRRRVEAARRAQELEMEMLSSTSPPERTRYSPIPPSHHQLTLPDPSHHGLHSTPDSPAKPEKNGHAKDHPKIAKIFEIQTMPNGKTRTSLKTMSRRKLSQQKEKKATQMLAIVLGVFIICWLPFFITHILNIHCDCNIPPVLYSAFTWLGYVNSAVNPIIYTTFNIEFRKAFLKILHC
#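 Calcium mobilization kinetics were recorded at 1 s intervals in tetracycline-induced HEK293 T-REx D2 cells, first for 180 s after compound addition and then 180 s after EC80 dopamine.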
# D2 ag-1 – HTS Assay for Allosteric Agonists of the Human D2 Dopamine Receptor: Primary Screen for Agonists | D(2) dopamine receptor (Homo sapiens), P14416 | HEK293 T-REx D2 cells, calcium flux agonist mode | activation, % at 2 µM | hit rate 0.53% among 340,000 | AID 485358, 2010;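 active = activation over 3 SD above normal in the single-dose calcium agonist read, cut at about 30% in these data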; also: 0% is about no effect
#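 HEK293 Trex D2 cells, tetracycline-induced, o/n 30 C 5% CO2; no-wash Ca dye, RT 30–90 min; 10-cycle baseline, 23 nl cpd added, kinetic Ca read 180 s; agonist hits = positive Ca response.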
# D2 ag-2 – Beta-Arrestin HTS for Positive Allosteric Modulators of the Human D2 Dopamine Receptor: Agonists; DiscoveRx PathHunter D2 beta-arrestin, luminescence, 90 min; 100% = 57 uM dopamine signal; hit rate 0.084% among 360,000; activation, % (no concentration beside the values); AID 624465, 2012; D(2) dopamine receptor (Homo sapiens), P14416; in the data active = activation above about 40%; inconclusive = between about 15% and that limit
#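 Agonist mode: compounds alone added to overnight-plated D2 PathHunter cells for 90 min at 37 C, with 57 uM final dopamine (EC100) defining full response. Beta-arrestin recruitment detected by chemiluminescent reagent, read after 1 h at ambient temperature.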
# D2 PAM-1 – Beta-Arrestin HTS for Positive Allosteric Modulators of the Human D2 Dopamine Receptor: Potentiators; hit rate 0.23% among 360,000; potentiation, % (concentration not given with the values); D(2) dopamine receptor (Homo sapiens), P14416; DiscoveRx D2 beta-arrestin cells, luminescence, 90 min; 100% = 57 uM dopamine signal; in the data active = potentiation above about 50%; inconclusive = mostly about 30% to 49%
#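 PathHunter beta-arrestin assay in DiscoveRx D2 cells. Compounds were added with an EC20 of dopamine (50 nM final) for 90 min at 37 deg C. Luminescence was read 1 h after detection reagent, with 57 uM dopamine as the EC100 control.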
# D2 PAM-2 – HTS Assay for Positive Allosteric Modulators of the Human D2 Dopamine Receptor: Primary Screen for Potentiators; HEK293 T-REx D2, calcium flux, EC20 dopamine potentiation; potentiation, % at 10 µM; hit rate 0.34% among 340,000;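 active = potentiation over 3 SD above the plate norm, cut at about 30% in these data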; also: 0% is about no effect
#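 Tetracycline-induced Hek293 Trex D2 cells, force-coupled to calcium, loaded with no-wash calcium dye. Compound added with 180 s kinetic read for agonism, then EC20 dopamine and a further 180 s read for potentiation.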
# * marks the source's active call; other numbers are inactive results; ? = inconclusive; nt = not tested or not shown.
SMILES,D2 antagonist,D2 ag-1,D2 ag-2,D2 PAM-1,D2 PAM-2
Cc1ccc(S(=O)(=O)N2CCN(C(=O)C(C)Cn3nc(C)c(C)c3C)CC2)cc1 (centres undefined),11,1,-1,2,-7
CCOC(=O)N1CCN(C(=O)c2cnn(-c3cccc(F)c3)c2-n2cccc2)CC1,nt,nt,nt,nt,11
Cc1csc2nc(CSc3nc4ccccc4o3)c(Br)n12,-4,0,-1,9,36*
CCc1cccc(OCC(=O)Nc2ccc(C)c(S(=O)(=O)N3CCCCCC3)c2)c1,31*,1,-1,1,1
Cc1ccc(C)c(Cn2c(=O)n(CCCC(=O)NCc3ccc4c(c3)OCO4)c(=O)c3sccc32)c1,nt,nt,nt,nt,-3
COc1ccc(CN2CCC(N(CCc3ccccc3)Cc3ccccc3)CC2)c(OC)c1,35*,-1,-1,-17,-32
CC1C2CC(C/C2=N/NC(=O)c2cccs2)C1(C)C (centres undefined),-1,-1,-1,-2,-9
O=C(CSc1nnc(-c2cccnc2)n1Cc1ccccc1)NCc1ccccc1,35*,0,-1,-10,-5
CCOc1ccc(NC(=O)C2CCN(S(=O)(=O)c3cccs3)CC2)cc1,-1,-2,5,11,32*
CCn1cc(C(=O)N2CCN(c3ccccc3)CC2)c(=O)c2cc(S(=O)(=O)N3CCC(C)CC3)ccc21,nt,0,nt,nt,16
CCCOc1ccc(-c2c(C(=O)N/N=C/c3ccc(C)cc3)nnn2-c2nonc2N)cc1,4,6,-4,1,5
NC(=O)Cn1c(=O)n(CCCCCC(=O)NCc2ccccc2)c(=O)c2sccc21,nt,-1,nt,nt,9
COc1cc(OC)cc(C(=O)Nc2ccc3nc(N4CCC(C)CC4)cc(C)c3c2)c1,nt,0,nt,nt,10
Cc1cccc(C)c1NC(=O)C(=O)NCCCN1CCOCC1,nt,nt,-6,18,nt
O=C(Cc1ccc(Cl)cc1)Nc1ccc(-c2cc3ccccc3oc2=O)c(Cl)c1,46*,0,-6,10,8
CC(=O)c1cccc(OCC(O)CNCC2CCCCC2)c1 (centres undefined),-14,0,2,-13,-18
CCC(=O)Nc1ccc(N/C(N)=N/c2nc(C)cc(C)n2)cc1,2,1,-3,-21,4
O=C(C1CC1)N1CCc2cc(Br)cc(S(=O)(=O)N3CCOCC3)c21,nt,nt,0,25,nt
COC(=O)C(C)n1cnc2c(nnn2-c2ccccc2)c1=O (centres undefined),31*,0,3,-3,7
CCn1cnc2c(cnn2-c2ccccc2)c1=O,26,-1,0,-3,-9
COc1ccc(-c2cc3nc(NCc4ccc(C)cc4C)n(C)c(=O)c3s2)cc1OC,nt,nt,-1,2,nt
CCN1C(=O)C2(c3ccccc31)c1c(oc3ccc(C)cc3c1=O)C(=O)N2CCCOC(C)C (centres undefined),nt,1,nt,nt,-6
COc1cccc(N2CCN(Cc3cccnc3)CC2)c1,-10,24,3,-11,-8
CCN(CC)CCNC(=O)c1cc(-c2ccc(Br)s2)nc2ccccc12,-29,1,1,-18,-10
COc1ccc(NC(=O)CN2C(=O)c3ccccc3S2(=O)=O)cc1OC,-14,0,0,2,33*
SMILES,D2 antagonist,D2 ag-1,D2 ag-2,D2 PAM-1,D2 PAM-2
COc1cc(/C=N/NC(=O)c2cccc3ccccc23)cc(OC)c1O,3,0,7,7,3
CC1(c2ccccc2Cl)NC(=O)N(CC(=O)Nc2ccc(N3CCCCC3)cc2)C1=O (centres undefined),35*,1,-3,1,-8
COCC1CCN(Cc2c(C(=O)N3CCN(C4CCCCC4)CC3)nc3ccccn23)C1 (centres undefined),-14,0,-4,-50,-5
CCc1ccc(OCC(=O)NNC(=O)c2ccc(NC(=O)C3CC3)cc2)cc1,31*,0,3,-14,6
Cc1cc(N2CCCCC2)nc(N)n1,60*,69*,-5,-7,-14
CCOC(=O)C(C(=O)OCC)c1cc(Br)c2noc3c2c1C(=O)c1ccccc1-3,1,1,10,91*,4
COc1ccc(N=Nc2nc3cc(Br)c(Br)cc3n2C)c(OC)c1,0,33*,-1,-11,-2
COc1cc(OC)c(NC(=O)C(C)n2c(=O)cc(-c3ccccc3)c3c(C)nn(C)c32)cc1Cl (centres undefined),nt,nt,nt,nt,-11
CCn1c(=O)cc(SCC(=O)NCc2ccccc2OC)c2ccccc21,nt,2,nt,nt,17
Cc1cc(C(=O)CSc2nnc(N)s2)c(C)n1CCc1ccc(F)cc1,43*,0,-3,-14,-5
Cc1ccc(S(=O)(=O)c2c(Nc3cc(F)ccc3F)sc(C(=O)c3ccc(F)cc3)c2N)cc1,nt,11,nt,nt,10
CCN(c1ccccc1)S(=O)(=O)c1cnc[nH]1,34*,1,-3,4,1
Cn1c(CCN2CCCCC2)nc2cc(NS(=O)(=O)c3ccc(Cl)cc3)ccc21,14,0,-1,-36,3
CCCn1c(SCC(=O)N2c3ccccc3CC2C)nnc1-c1ccco1 (centres undefined),-21,1,-1,-6,43*
CCOC(=O)C1(CCOc2ccccc2)CCN(Cc2ccc(C)o2)CC1,42*,-1,-1,-19,-17
Nc1ccc2nc3c(=O)n(CCc4ccccc4)c(=O)[nH]c3nc2c1,-45,95*,6,27,-11
COc1ccccc1NS(=O)(=O)c1cccc(C(=O)NCC(c2ccco2)N2CCCC2)c1 (centres undefined),63*,1,1,-23,-27
CSc1ccc(CCNC(=O)c2ccc(-n3c(C)cc4c3CCCC4)cc2)cc1,nt,0,nt,nt,-5
COc1ccccc1N1CCN(S(=O)(=O)/C=C/c2ccccc2)CC1,54*,1,-2,14,-1
CC(C)c1ccc(NC(=O)CSc2nc(=O)n(Cc3ccccn3)c3c2CCC3)cc1,nt,-4,nt,nt,15

# Bioassay records as filed in PubChem.
